The list is not random: actives were taken first. Their share in the collection is about 9.4%.
AMA1-RON2 inh: AMA1-RON2 (P. falciparum) interaction inhibition; Potency, µM (doses to about 58.2 µM), actives largely listed as inhibitors; AlphaScreen AMA1-biotinylated RON2 peptide binding; 360,000 tested, 0.2% active; also: nearly all actives have a fitted effect of over 45% in size
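AMA1 (3D7) with his tag at 25 nM final met compounds first, then biotinylated RON2 peptide at 25 nM; detection used donor plus acceptor beads, 10 µg/mL apiece, read by AlphaScreen after 30 min at room temperature.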
Pf growth 96h: inhibits malaria parasite growth, 96 h; P. falciparum luciferase reporter growth, 96 h; Potency, µM (top dose mostly 28.7 µM), most hits filed as inhibitors; 320,000 tested, 6.9% active
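Delayed-death screen, second-generation endpoint: infected erythrocytes, 2% hematocrit, 0.05% parasitemia final; 96 hours at 37 C, 5% CO2; luciferase detection reagent; luminescence decrease equals reduced growth.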
Pf growth 48h: inhibits P. falciparum growth in the first generation, 48 h. AID 504832. 310,000 tested, 5.9% active. P. falciparum luciferase growth in erythrocytes, 48 h. Potency, µM (doses to about 28.7 µM), hits mostly inhibitors
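Cell-based growth assay: transgenic P. falciparum expressing firefly luciferase, cultured in red cells within RPMI 1640 containing 0.5% w/v Albumax, 24 mM bicarbonate and gentamycin. A drop in luciferase activity indicates inhibition.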
SARS PLpro yeast: inhibitors of SARS-CoV papain-like protease in yeast. S. cerevisiae expressing SARS-CoV PLpro, growth rescue. Potency, µM (highest dose often 32.9 µM), hits mostly activators. 330,000 tested, 0.19% active. AID 485353; calls by dose curve; also: nearly all actives have a fitted effect of over 55% in size
Each line names hits and unclear results; the compound was inactive in the other large screens. Unless noted, calls follow the shape of the dose curve; as a rule, active = well fitted curve in the direction sought with a large enough effect; inconclusive = small, poorly fitted or top-dose-only effect, or another doubt; inactive = no such curve, though single readings can be large; an effect the other way counts as inactive or inconclusive.

S=C1NC2(CCCCCC2)N=C1c1ccccc1	Pf growth 48h 13µM
C(=C/c1ccnc2nc(SC/C=C/c3ccccc3)nn12)/c1ccccc1	Pf growth 96h 15µM, Pf growth 48h inconclusive
C=CCn1c(SCC(=O)Nc2ccccc2)nnc1-c1cccc(S(=O)(=O)N2CCOCC2)c1	none (no result: Pf growth 48h)
Cc1sc2nc(CSc3ccccc3)nc(N3CCC(C(N)=O)CC3)c2c1C	Pf growth 96h 12µM, Pf growth 48h inconclusive
CCCNC(=O)COC(=O)/C=C/c1ccc(C)o1	none
Oc1ccc(/C=N/NC(=S)NC2CC3CCC2C3)cc1 (stereo not drawn)	Pf growth 96h inconclusive, Pf growth 48h inconclusive
CCn1cc([N+](=O)[O-])c(C(=O)N2N=C(c3cccc4ccccc34)CC2c2ccccc2O)n1 (stereo not drawn)	Pf growth 96h 13µM, Pf growth 48h 9.3µM
CCOC(=O)C1CCN(S(=O)(=O)c2ccc(NC(C)=O)c(Cl)c2)CC1	none
CCOc1ccc(S(=O)(=O)N2CCC(C(=O)Nc3cccc(NC(C)=O)c3)CC2)cc1	none
CCCS(=O)(=O)c1c(S(=O)(=O)CCC)c2ccc(C(N)=O)cn2c1C(=O)c1ccc(F)cc1	none
COc1cccc(NC(=O)CSc2nc3ccccc3c(=O)n2Cc2cccs2)c1	Pf growth 48h inconclusive, SARS PLpro yeast inconclusive
S=C(Nc1ccc(Cl)cc1)Nc1cccc2cnccc12	Pf growth 96h 11.7µM, Pf growth 48h inconclusive
CC1(c2ccccc2)NC(=O)N(CCOc2ccccc2)C1=O (stereo not drawn)	none
CCn1c(=O)c(CCC(=O)N2CCN(c3ccccn3)CC2)c(C)c2c(C)nn(-c3cccc(C)c3)c21	Pf growth 96h inconclusive, Pf growth 48h 9.3µM
COc1ccc(C2=NOC(Cn3nc(C(=O)NCc4ccccc4OC)cc3-c3ccccc3)C2)cc1 (stereo not drawn)	Pf growth 96h inconclusive, Pf growth 48h 13µM
Cc1ccc(C(C(=O)NC2CCCC2)N(C(=O)Cc2cccs2)c2ccc(C)c(C)c2)o1 (stereo not drawn)	Pf growth 96h 10.4µM, Pf growth 48h 10.4µM
CC(C)C(c1nnnn1Cc1ccc(F)cc1)N1CCN(c2ccc(O)cc2)CC1 (stereo not drawn)	Pf growth 96h inconclusive, Pf growth 48h inconclusive
CCC(C)(C)n1nnnc1CN1CCN(C(c2ccccc2)c2ccccc2)CC1	Pf growth 48h 7.4µM
Cc1ccc(-c2ccc(C#N)c(=O)n2CC(=O)N(C)C)cc1	none
CN1/C(=C\C(=O)COC(=O)c2ccc(O)cc2)C(C)(C)c2ccccc21	Pf growth 96h inconclusive
CCOc1ccc(CCNC(=O)COC(=O)c2nn(C)c(=O)c3ccccc23)cc1OCC	Pf growth 48h 2.9µM
N#C/C(=C\c1ccc(OCc2ccc(F)cc2)cc1)C(=O)Nc1cccc(C(=O)O)c1	none
Cc1cc(NC(=O)CSc2nccn2-c2cccc(C)c2C)no1	Pf growth 96h 8.3µM, Pf growth 48h inconclusive
CCCCCCCC(=O)OC(CN1CCCCC1)CN1CCCC1=O (stereo not drawn)	none (no result: Pf growth 48h)
CN(C)c1ccc(CN(C(=O)c2ccccc2Br)C2CCS(=O)(=O)C2)cc1 (stereo not drawn)	Pf growth 96h 13µM
CCOC(=O)c1c(NC(=O)Cc2ccccc2)sc2c1CCN(C)C2	SARS PLpro yeast inconclusive
CCOc1ccc(NC(=O)CN(C)C(=O)CSCc2cccc(C)c2)cc1OCC	Pf growth 96h 15µM, Pf growth 48h inconclusive
N#Cc1c(N2CCOCC2)nc(N2CCCCC2)c2c1CCN(C1CCCCC1)C2	Pf growth 96h 1.5µM (no result: Pf growth 48h)
O=C(c1cc2cc(Cl)cc(Cl)c2oc1=O)N1CCOCC1	Pf growth 96h 8.3µM
CCc1cc(C(=O)Cc2cnn(-c3ccccc3)c2)c(O)cc1O	Pf growth 96h inconclusive, Pf growth 48h inconclusive
CCN1CCc2c(OCC(=O)N3N=C(c4cccs4)CC3c3ccc(F)cc3)cccc2C1=O (stereo not drawn)	Pf growth 96h inconclusive, Pf growth 48h 9.3µM
CN(CC(=O)Nc1ccc(F)cc1)C(=O)COc1ccccc1Cc1ccccc1	Pf growth 96h 5.2µM, Pf growth 48h inconclusive
Nc1nc(N)c2cc(Sc3ccc(Cl)cc3)ccc2n1	none (no result: Pf growth 96h, Pf growth 48h, SARS PLpro yeast)
CCN(CC)CCN(C(=O)c1ccc2ccccc2c1)c1nc2ccc(F)cc2s1	none
N#CC1=C(N)C(C#N)(C#N)[C@H](c2c(F)cccc2F)[C@H]2CC3(CC=C12)OCCO3	Pf growth 48h 5.2µM
COc1ccc(NC(=O)c2cc3c(COC(C)=O)cnc(C)c3oc2=Nc2cccc(C(=O)O)c2)c(OC)c1	Pf growth 48h inconclusive
CS(=O)(=O)Nc1cccc(C2=NN(C(=O)c3ccccc3)C(c3cccs3)C2)c1 (stereo not drawn)	Pf growth 48h 13.1µM
COCCN1C(=O)c2cc(C(=O)Nc3ccc(C)c(F)c3)ccc2C1Nc1ccc(C)c(F)c1 (stereo not drawn)	Pf growth 96h inconclusive, Pf growth 48h inconclusive

Screens (PubChem)
